PubChem BioAssay AID652067 (The Scripps Research Institute Molecular Screening Center, 2013)
The whole screen tested about 370,000 compounds, of which about 5,400 (1.5%) were called active.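 How the source made its calls: active means activation above the mean of all tested compounds plus 3 SD (cut at about 5.5% in these data); inactive means the rest.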 The full list was thinned out, with actives kept by preference.

These compounds were tested on DAF-12 nuclear receptor (Haemonchus contortus) (assay: hcDAF-12 driven luciferase reporter activation – cell-based, luminescence, HEK293, lit1-tk-luc reporter, primary screen (AID 652067;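 further: 100% = response to 3 µM Δ7-dafachronic acid high control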)). Settings: HEK293 hcDAF-12 lit1-tk-luc reporter, at 6.8 µM, stronger effect = higher value, 0% DMSO, 100% Δ7-dafachronic acid.

activation, active:
O=C(CN1CCCCC1)NC(=O)Nc1ccccc1F 7.05%
Cc1nnc(SCC(=O)N2CCN(c3ccccc3)CC2)n1-c1ccccc1 6.51%
N[C@@H](Cc1ccccc1)C(=O)N1CCC(C(=O)NCC(=O)Nc2ccc(F)cc2)CC1 8.85%
CC(C)C(=O)Nc1ccc2c(c1)oc1ccccc12 6.7%
Cn1c(NC(=O)c2ccccc2)nc2ccccc21 14.3%
Cc1ccc2cc(/C=N/Nc3ccc(C(=O)O)cc3)c(Cl)nc2c1 10.2%
CCn1cc(CN2CCN(CC(C)(C)C)C(CCO)C2)c2ccccc21 (stereo unspecified) 7.54%
O=C(Nc1ccn(Cc2ccccc2)n1)c1n[nH]c([N+](=O)[O-])c1Cl 5.98%
O=[N+]([O-])c1ccc2nc(-c3ccccn3)[nH]c2c1 5.76%
Cc1c(Cl)cccc1NC(=O)NCc1ccc(C)n1C 6.25%
CC(C)(C)C(c1nc2ccccc2[nH]1)n1c(Cc2csc3ccccc23)nc2ccccc21 (stereo unspecified) 6.12%
O=C(COc1cccc(Cl)c1)NCc1ccccc1 6.74%
C(=N\Nc1ccc2ccccc2n1)/c1ccc2c(c1)OCO2 7.26%
FC(F)(F)c1ccccc1Cc1c(-c2ccccc2)nc2c3ccccc3ccn12 5.96%
Cc1ccc(C2Nc3cccc4cccc(c34)N2)cc1 6.38%
O=C(O)c1ccccc1CSc1nc2ccccc2s1 8.09%
O=[N+]([O-])c1cc(Br)c(O)c(/C=N/Nc2nc3ccccc3s2)c1 5.75%
O=C(N/N=C/c1ccc(OC(=O)c2ccccc2Cl)cc1)c1ccc(O)cc1 5.89%
COc1cccc2sc(Nc3nc(C)c(C(C)=O)s3)nc12 6.52%
CCOC(=O)C1CCN(C(=O)CSc2cc(=O)n(C)c3ccccc23)CC1 5.88%

activation, inactive:
CC(C)(C)OC(=O)NCc1cc(F)ccc1/C=C/S(=O)(=O)NCCc1ccccc1 -0.58%
Cc1cc(=O)oc(C)c1C(=O)NCCN(C)Cc1ccccc1 -0.39%
CC(C)C(C#CC1CC1)N(Cc1ccc2c(c1)OCO2)C(N)=NC(=O)/C=C/c1cccc(C(F)(F)F)c1 (stereo unspecified) 0.1%
C[C@@H]1COc2cccc(N3CCCC3)c2S(=O)(=O)N1C -0.39%
S=C1NC(c2ccccc2)=NCN1c1ccc(Br)cc1 -0.59%
CC(C)n1c(NCc2c[nH]c3ccccc23)nc2ccccc21 1.49%
CC(C)(C)C(=O)Nc1ccc(C(=O)N/N=C/c2ccccc2OC(=O)c2ccc(Cl)cc2Cl)cc1 -1.06%
Cc1ccc(C(=O)NNC2=Nc3cc([N+](=O)[O-])ccc3OC2)cc1 2.34%
O=C(CSc1nc2ccccc2nc1N1CCCCC1)N1CCN(S(=O)(=O)c2cccc([N+](=O)[O-])c2)CC1 -0.06%
COC(=O)[C@]12C[C@H](CC(=O)NCc3cccc(C(F)(F)F)c3)C(=O)N(Cc3ccc4c(c3)OCO4)C1=C[C@H](COCc1ccccc1)O[C@@H]2C 0.41%
COc1ccc([C@H]2[C@H](C(C)=O)N3N=Cc4ccccc4C3C23C(=O)OC(C)(C)OC3=O)cc1 (stereo partly specified) -0.72%
O=c1c2cc([N+](=O)[O-])ccc2nc2n1CCC2 -0.38%
CCN(C(=O)[C@@H](C1CC1)[C@@H](O)c1ccc2ccccc2c1)c1ccccc1 -0.38%
O=C(CSc1nc2ccccc2s1)NN=Cc1ccc(O)cc1O -0.04%
CCC(c1ccc(NC(=O)OC(C)(C)C)cc1)c1cc(OC)cc(OC)c1 (stereo unspecified) -1.61%
Cc1cccc(-n2nc3c(c2NC(=O)c2cc4ccccc4o2)CS(=O)(=O)C3)c1 1.51%
Oc1c(Cl)cc(Cl)cc1/C=N/c1ncn[nH]1 -0.22%
Fc1ccc2nc(COCc3nc4ccc(F)cc4[nH]3)[nH]c2c1 -1.16%
COC(=O)c1ccc(CNC(=O)c2ccc3oc(C(C)C)nc3c2)cc1 0.43%
CN(CC(=O)Nc1ccc(Cl)cc1)CC(=O)Nc1cccc2ccccc12 -0.93%
COC(=O)[C@H](C(C)C)N1CCc2nnn(Cc3ccc(C)cc3)c2-c2ccccc2S1(=O)=O -1.76%
CCOc1ccc(NC(=O)CSc2ncnc3c2sc2ccccc23)cc1 2.39%
CC(=O)C1(C(=O)Nc2nccs2)CC(c2ccccc2C(F)(F)F)=NO1 (stereo unspecified) -0.69%
CN1C(=O)C2CC(O)C(SC3CC4C(=O)N(C)C(=O)C4CC3O)CC2C1=O (stereo unspecified) 0.52%
O=C(O)c1ccccc1-c1ccccc1C(=O)Nc1ccccc1Br 1.04%
CCC(C)[C@@H](C(=O)OC)N(CCc1cn(Cc2ccccc2)nn1)S(=O)(=O)c1ccccc1Br (stereo partly specified) -2.4%
C=CCN(C(=O)[C@@H](CCCC)[C@@H](O)c1ccc(Cl)cc1)c1ccccc1 -1.78%
O=S1(=O)c2c(cccc2N2CCSCC2)Oc2ccccc2CN1Cc1cn(Cc2ccc(F)cc2)nn1 -2.88%
CCC1C(=O)c2ccccc2N(C)C1=O (stereo unspecified) 4.03%
COc1ccc(C(=O)Nc2ccnn2C2CCN(Cc3ccncc3)CC2)cc1 -0.02%
O=C(c1c[nH]c2ccccc12)N1CCC(Oc2cccnc2)CC1 1.45%
COc1ccc(-c2cc3n(n2)CCc2nc4ccccc4n2-3)cc1 2.18%
CC(C)CSc1nnc(-c2cccnc2)n1Cc1ccccc1 -1.13%
CC(C)c1ccc(C(=O)NCCCc2ccccc2)cc1 2.26%
O=C(NC1CCCC1)C1CSCCS(=O)(=O)N1Cc1ccccc1 (stereo unspecified) -0.49%
O=c1[nH]c(-c2ccccc2)cn1C1CCN(Cc2ccc(-c3nc4ccc(F)cc4nc3-c3ccccc3)cc2)CC1 0.07%
Cc1ccc(-n2c(SCC(=O)Nc3ccc(S(=O)(=O)Nc4nccs4)cc3)nnc2-c2cccnc2)cc1 -2.17%
CCOC(=O)CNc1nc2ccccc2n2c(C)nnc12 -0.04%
COC(=O)C1CN(CC(C)C)CCS(=O)(=O)N1Cc1ccc(C)cc1 (stereo unspecified) -1.58%
CCN1C(=O)N[C@@H]2C[C@H](C(=O)N3CCCC3)[C@H](C)[C@H](c3ccccc3)C[C@@H]21 0.19%
FC(F)(F)Oc1ccc(-c2cn3cccnc3n2)cc1 0.45%
COC(=O)[C@]12C[C@H](CC(=O)NCCCCc3ccccc3)C(=O)N(Cc3ccc4c(c3)OCO4)C1=C[C@H](C(C)(C)C)O[C@@H]2C 2.01%
O=C(CN1C(=O)NC2(CCc3ccccc32)C1=O)NC1CCCCC1 (stereo unspecified) 2.74%
O=C(CSc1nnc(-c2ccccc2)n1Cc1ccco1)Nc1ccccc1-c1ccccc1 -2.62%
O=C(NS(=O)(=O)c1cccs1)[C@H]1O[C@@H](n2ccc(=O)[nH]c2=O)[C@H](O)[C@@H]1O 1.29%
Cc1ccc(-c2nc(C3CCCN(S(=O)(=O)c4ccc(Br)s4)C3)no2)cc1 (stereo unspecified) -1.74%
O=C(COC(=O)c1ccccn1)NNC(=O)c1ccc([N+](=O)[O-])cc1 1.23%
N#Cc1nc(N)nc(N(c2ccccc2)c2ccccc2)n1 -1.6%
COc1cccc(N2CCN(CC(=O)N(C)Cc3ccc(F)cc3)CC2)c1 -2.02%
CC(NCc1ccco1)C(=O)N1CCCCC1 (stereo unspecified) 0.18%
COc1ccc(C(C)(NC(C)=O)c2nc(-c3ccc(S(C)(=O)=O)cc3)cs2)cc1 (stereo unspecified) -1.14%
O=C(Nc1cccc(F)c1)c1coc(=O)c(Br)c1 0.1%
COc1ccc(C(=O)OCCN(C)C2CN(Cc3cn(Cc4cccc(C)c4)nn3)S(=O)(=O)C2)cc1OC (stereo unspecified) -2.89%
C[C@H](NC(=O)c1ccccc1)C(=O)OCC(=O)c1c[nH]c2ccccc12 4.62%
Cc1ccc(O)c(NC(=O)c2cc(-c3ccco3)on2)c1 0.32%
O=S1(=O)c2ccc(Br)cc2OC[C@@H](Cc2ccccc2)N1Cc1cn(Cc2ccco2)nn1 -3.82%
CN(C)CC(=O)N[C@@H]1C[C@@H]2O[C@H](CO)CC[C@@H]2O[C@@H]1CCc1ccc(C#Cc2ccccc2)cc1 -2.47%
CCn1c(SC)nc(O)c(C(c2ccc(OC)c(O)c2)c2c(O)nc(SC)n(CC)c2=O)c1=O -1.4%
COc1ccc(-c2ccccc2C2Cc3nnccc3CN2C(=O)Nc2ccccc2)cc1 (stereo unspecified) -1.19%
CSCC[C@H](NC(=O)OC(C)(C)C)C(=O)N/N=C/c1cc2ccc(C)cc2nc1Cl -0.35%
Cn1c(SCc2nc3ccccc3s2)nnc1-c1ccc2c(c1)OCO2 3.52%
COc1ccc(C(C)(O)c2nc(-c3cc(F)cc(F)c3)cs2)cc1 (stereo unspecified) -1.58%
COc1cccc(CSc2nnc(-c3cccnc3)n2Cc2ccccc2)c1 -1.85%
C[C@H]1CN([C@@H](C)CO)C(=O)CCCn2nncc2CO[C@@H]1CN(C)C(=O)Nc1ccc(N2CCN(C)CC2)cc1 -1.4%
O=C(O)CC(CC(=O)N1CCOCC1)c1ccccc1 (stereo unspecified) -2.07%
O=C(NCCc1csc(-c2ccccc2)n1)c1ccccc1F -1.62%
Cc1ccc(C2=CCN(C)C(=O)N2c2ccc(Cl)cc2)cc1 -0.28%
Cc1cc(C)n2ncc(C(=O)Nc3ccc4c(c3)OCCO4)c2n1 -0.67%
O=C(N/N=C/c1cc([N+](=O)[O-])ccc1O)/C(=C\c1cccs1)NC(=O)c1ccccc1 2.67%
Cc1ccccc1NC(=O)C1CCN(c2ncccn2)CC1 0.03%
CN1CCCCC(NC(=O)C(C)(C)C)C1=O (stereo unspecified) -1.55%
CC(=O)NC(c1cccc(F)c1)c1nc(-c2cccc(F)c2)cs1 (stereo unspecified) -0.83%
Cc1sc(NC(=O)c2ccc3ncsc3c2)c(C(N)=O)c1C 3.79%
CCC(=O)N(Cc1cc2ccccc2[nH]c1=O)c1ccc(OC)cc1 -1.6%
N/C(=N\OC(=O)CCC1CCCCC1)c1ccccn1 4.24%
Cc1c2cnn(CC(=O)NCCCN3CC(C)CC(C)C3)c(=O)c2c(C)n1Cc1ccc(Cl)cc1 (stereo unspecified) -1.23%
